Reference: the supplement of paper PMC10338343
± gives the standard deviation.

Each sequence was assayed on MILI (PIWIL2) piRISC loaded with L1MC piRNA (26 nt) (assay: pre-steady-state target cleavage rate (min^-1); guide: L1MC piRNA 5'p-UAACUAAAUACUAUGCAAGCUGUAGG; MIWI and MILI are mouse PIWI proteins and EfPiwi is from a freshwater sponge; tags in brackets are library labels; higher = faster piRNA-guided slicing of the target). Conditions: auxiliary factor: 500 nM mouse GTSF1.
Procedure: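 Cleave-'n-Seq: a library of target RNAs (target site embedded in constant flanks, ACAGCATTCCGCGTTAGTGATATCCG... 5' flank; DNA-blocked outside the site) at 0.1 nM was incubated with 1 nM active mouse MILI or MIWI piRISC (synthetic 5'-monophosphorylated piRNA guide) with or without 500 nM mouse GTSF1 at 33 °C for 1 min to 16 h. Uncleaved targets were sequenced and normalised to non-target controls, and the pooled three trials were fitted to a burst-and-steady-state model to give the pre-steady-state cleavage rate (min^-1; k3 is constrained to at most 1e-4). Sequence is the target site only; target names encode pairing extent (gX:gY) and contiguous / 1-mismatch / 2-mismatch / bulge geometry. Fits with R² ≤ 0 are excluded.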

Row | Sequence | pre-steady-state target cleavage rate
1 | UCCUCCAACAGCUUGCAUAGUAUUAAGUUA | 0.135 ± 0.021
2 | UCCUGGAUGUCGAAGCAUAGUAUUUAGGUUA | 0.0552 ± 0.0097
3 | UCCUGGAUGUCGUUGCAAAGUAUUUAGUAA | 0.0183 ± 0.0061
4 | UCCUGGUACAGCUUGCAUAGUACUUUAGUUA | 0.147 ± 0.024
5 | UCCUGCUACUGCUUGCAUAGUAUUUAGUUA | 0.234 ± 0.025
6 | UCCUCCUACAGCUUGCAUAGUAUUUAGUCUA | 0.154 ± 0.041
7 | UCCUGGUACAGCUUGUAUAGUAUUUAGUUA | 0.242 ± 0.017
8 | UCCUGGAUGUGCUUGCAUAGGUAUUUAGUUA | 0.0061 ± 0.0046
9 | UCCUGGAUCAGCUAGCAUUGUAUUUAGUUA | 0.107 ± 0.014
10 | UCCUGGUUCAGCAUGCAUAGUAUUUAGUUA | 0.199 ± 0.026
11 | UCCUGGUAGUCCUUGCAUAGUAUUUACAAA | 0.00835 ± 0.0045
12 | UCCUCCUAGAGCUAGCAUAGUAUUUAGUUA | 0.218 ± 0.015
13 | UCCUCCUACACCUUGCUUAGUAUUUAGUUA | 0.193 ± 0.022
14 | UCCUCCUACAGGUUGCAUAGUAUUUACUUA | 0.0691 ± 0.015
15 | UCCUGGAACAGCUUUGCAUAGUAUUUAGUUA | 0.248 ± 0.016
16 | UCCUGCUACAGCUUGCAUAGUUAUUUAGUUA | 0.0195 ± 0.0087
17 | UCCUGGAUGUGCUAGCAUAGUAUUUAGUUA | 0.125 ± 0.013
18 | UCCUGGAUGUGCUUGCAUAGUAUUCUAGUUA | 0.193 ± 0.045
19 | UCCUGGAUGUCCUUGCAUAGUAUUUAGGUA | 0.0702 ± 0.017
20 | UCCUGGAACAGCUUGCAUAGUAUUUCGUUA | 0.0829 ± 0.02
21 | UCCUGCUAGAGCUUGCAUUGUAUUUAGUUA | 0.219 ± 0.018
22 | UCCUGGAUGUUCUUGCAUAGUAUUUAGUUA | 0.0709 ± 0.01

Same assay, conditions: auxiliary factor: none (no GTSF1)

Row | Sequence | pre-steady-state target cleavage rate
23 | UCCUCCAACAGCUUGCAUAGUAUUAAGUUA | 0.0033 ± 0.0024
24 | UCCUGGAUGUCGAAGCAUAGUAUUUAGGUUA | 0.00259 ± 0.0025
25 | UCCUGGAUGUCGUUGCAAAGUAUUUAGUAA | 0.00357 ± 0.0021
26 | UCCUGGUACAGCUUGCAUAGUACUUUAGUUA | 0.00705 ± 0.0032
27 | UCCUGCUACUGCUUGCAUAGUAUUUAGUUA | 0.00705 ± 0.0018
28 | UCCUGGUACAGCUUGUAUAGUAUUUAGUUA | 0.0121 ± 0.0031
29 | UCCUGGAUGUGCUUGCAUAGGUAUUUAGUUA | 0.00533 ± 0.0032
30 | UCCUGGAUCAGCUAGCAUUGUAUUUAGUUA | 0.00287 ± 0.0024
31 | UCCUGGUUCAGCAUGCAUAGUAUUUAGUUA | 0.0092 ± 0.0032
32 | UCCUCCUAGAGCUAGCAUAGUAUUUAGUUA | 0.00391 ± 0.0022
33 | UCCUCCUACACCUUGCUUAGUAUUUAGUUA | 0.00665 ± 0.0019
34 | UCCUGGAUGUCCUUGCAAAGAAUUUAGUUA | 0.00283 ± 0.0026
35 | UCCUGGAACAGCUUUGCAUAGUAUUUAGUUA | 0.00711 ± 0.0027
36 | UCCUGCUACAGCUUGCAUAGUUAUUUAGUUA | 0.00428 ± 0.0024
37 | UCCUGGAUGUGCUAGCAUAGUAUUUAGUUA | 0.00747 ± 0.0023
38 | UCCUGGAUGUGCUUGCAUAGUAUUCUAGUUA | 0.00428 ± 0.0034
39 | UCCUGCUAGAGCUUGCAUUGUAUUUAGUUA | 0.0097 ± 0.0023
40 | UCCUGGAUGUUCUUGCAUAGUAUUUAGUUA | 0.0115 ± 0.003
